# Most compounds without a hit are left out; they make up all but 19% or so of the library.
# HT1080 IDH1KD tx = HT-1080 IDH1 knockdown cell toxicity (counter line); HT-1080 IDH1 knockdown viability, ATP luminescence, 48 h; Potency, µM (doses to about 46.1 µM), inactives show at the highest dose activity, negative = toxicity, usual class: cytotoxic; 2% of 360,000 active; AID 686971;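 note: 0% = DMSO wells and -100% = cell-free medium wells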
#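 % activity derives from luminescence (CellTiter-Glo), normalised to DMSO and no-cell wells. HT-1080-IDH1KD cells, 750/well, had 48 h compound exposure at 37 °C.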
# HT1080-NT tox = kills 2HG-producing HT-1080-NT fibrosarcoma cells; Potency, µM (titrated, usually from 46.1 µM), inactives show at the highest dose activity, negative = less viability, most hits filed as cytotoxic; 1.6% of 360,000 active; HT-1080-NT fibrosarcoma viability, CellTiter-Glo ATP luminescence, 48 h;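 note: NT is the 2HG producing partner of a matched IDH1 knockdown line; 0% = DMSO-treated cells and -100% = media-only wells without cells; nearly all actives have a fitted effect of over 55% in size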
#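 Luminescent CellTiter-Glo readout after 48 hours of compound exposure at 37 degrees C defined viability of HT-1080-NT cells. Activity was normalized to DMSO wells and cell-free media wells; concentration-response curves were fitted and assigned curve classes.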
# KB-3-1 cytotox = kills parental KB-3-1 adenocarcinoma cells. KB-3-1 viability, CellTiter-Glo ATP luminescence, 72 h. Potency, µM (series often up to 46.1 µM), usual class: cytotoxic. 1.4% of 400,000 active; note: nearly all actives have a fitted effect of over 60% in size
#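 Cells are dispensed, compounds pinned in, plates held at 37 °C for 72 h, then CellTiter-Glo is added and luminescence read after 10 minutes. Cell line: parental KB-3-1 in phenol-red-free DMEM, 10% FBS.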
# TDP1 cell CPT = DT40-hTDP1 cell growth loss with CPT. chicken DT40 Tdp1-/-;hTDP1 cells + 20 nM CPT, ATP luminescence, 48 h. AID 686979. Potency, µM (highest dose often 46.2 µM), for inactives: at the highest dose activity change, negative = growth inhibition, usual class: inhibitors. 12% of 420,000 active; note: nearly all actives have a fitted effect of over 55% in size
#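 Chicken DT40 Tdp1-/- cells complemented with human TDP1, 400 cells/well, exposed to compounds plus 20 nM camptothecin for at least 48 h at 37 C; viability read as ATP content by CellTiter-Glo luminescence.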
# KB-V1 MDR tox = KB-V1 MDR subline cytotoxicity. 3.4% of 400,000 active. KB-V1 MDR cells viability, CellTiter-Glo, 72 h. Potency, µM (highest dose often 46.1 µM), usual class: cytotoxic; note: nearly all actives have a fitted effect of over 60% in size
#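 Potencies derive from concentration-effect curves fitted to normalized luminescence (CellTiter-Glo) of KB-V1 cells treated for 72 h at 37 degrees C in phenol-red-free DMEM containing 10% FBS.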
# TDP1 cell noCPT = qHTS for Inhibitors of human tyrosyl-DNA phosphodiesterase 1 (TDP1): qHTS in cells in absence of CPT | AID 686978, 2013 | 15% of 420,000 active | Potency, µM (top dose mostly 46.2 µM), for the others: at the highest dose activity change, negative = growth inhibition, usual class: inhibitors | DT40 Tdp1-/- hTDP1 cells, no CPT, ATP luminescence, 48 h; note: nearly all actives have a fitted effect of over 55% in size
#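 Camptothecin absent (DMSO only). Human TDP1-complemented DT40 knockout cells, 400 cells/well, 37 °C for minimum 48 hr; ATP measured via CellTiter-Glo, 30 min dark incubation, luminescence.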
# Active calls of the source: *; i = inactive; ? = inconclusive; . = not tested or not shown; [ ] = remark or other dose. Calls come from the whole dose curve; as a rule, active = well fitted curve in the direction sought with a large enough effect; inconclusive = small, poorly fitted or top-dose-only effect, or another doubt; inactive = no such curve, though single readings can be large; an effect the other way counts as inactive or inconclusive. Unless noted, % is set by controls: 0 for no effect and ±100 for the full control effect; potency is the fitted concentration of half-maximal effect.
SMILES,HT1080 IDH1KD tx,HT1080-NT tox,KB-3-1 cytotox,TDP1 cell CPT,KB-V1 MDR tox,TDP1 cell noCPT
Cc1nc2ncnn2c(N2CCCC(C(=O)Nc3ccccc3Br)C2)c1C (stereo unspecified),-25.7%,-18.1%,i,?,10.3µM*,14.6µM*
CSc1nnc(CSCc2ccc(Cl)cc2Cl)n1-c1ccccc1,?,-0.4%,i,?,?,20µM*
CCCc1ccc(NC(=O)C2CCCN(c3cnccn3)C2)cc1 (stereo unspecified),1.2%,1.4%,i,20.6µM*,i,20.6µM*
CCC(C)NC(=O)CCC(=O)N1Cc2ccccc2Oc2ncccc21 (stereo unspecified),.,.,i,-11.1%,?,-15.0%
O=C1NC(=O)C2(N1)C(=O)c1cccc3cccc2c13 (stereo unspecified),3.1%,-0.4%,i,-1.5%,i,?
CCCCOc1ccc(C(=O)N/C(=C\c2cccc([N+](=O)[O-])c2)C(=O)OCCC)cc1,-2.3%,-23.9%,i,-0.1%,i,-5.4%
COc1cc(C(=O)OCC(=O)N2c3ccccc3NC(=O)C2(C)C)ccc1OCC(C)C,-14.0%,-2.4%,i,?,20.6µM*,?
CCN1CCN(c2cc(C)c3cc(NC(=S)NCCN(C)C)ccc3n2)CC1,?,-20.2%,i,?,i,20.6µM*
NC(=O)Cn1c(=O)n(-c2ccc(F)c(Cl)c2)c(=O)c2sc3ccccc3c21,.,.,i,-15.3%,i,?
CCC(=O)NNc1ncnc2c1cnn2-c1ccc(C)c(Cl)c1,.,.,i,-21.4%,i,-32.6%
CCc1ccccc1NS(=O)(=O)c1ccc(NC(=O)N2CCCC2)cc1,.,.,i,-19.7%,i,?
COc1cccc(OC)c1NC(=O)c1ccc(-c2cc(Cl)ccc2Cl)o1,?,?,i,?,?,?
O=C(Nc1ccccc1)/C(=C\c1ccc(F)cc1)NC(=O)c1ccco1,12.8%,12.0%,i,4.5%,i,-0.8%
Cc1nn(Cc2ccc(Br)cc2)c(C)c1NC(=O)c1nn(C)cc1Cl,-3.4%,-1.2%,i,?,?,18.4µM*
Cc1ccc(OCC(=O)Nc2ccc(S(=O)(=O)Nc3cc(C)on3)cc2)c(Br)c1,.,.,i,-8.0%,i,-22.7%
CCOC(=O)Cc1cnc(NC(=O)CSc2nc(C)cc(C)n2)s1,3.7%,-2.5%,i,-3.7%,?,?
Cc1cccc(NC(=O)C(=O)NCC(c2cccnc2)N2CCc3ccccc32)c1C (stereo unspecified),.,.,i,18.4µM*,i,23.1µM*
C=CCn1c(C)nnc1SCC(=O)N1c2ccccc2NC(=O)C1(C)C,0.0%,4.8%,i,9.0%,i,?
O=C(O)c1cc(S(=O)(=O)NC(CO)C(O)c2ccc([N+](=O)[O-])cc2)ccc1Br (stereo unspecified),3.2%,11.6%,i,3.8%,i,1.0%
COC(=O)c1ccc2c(=O)[nH]c(CCl)nc2c1,?,-1.5%,i,11.6µM*,i,14.6µM*
Cc1cnc(CNC(=O)c2ccc3oc(Cc4ccccc4)nc3c2)[nH]1,-10.4%,-3.3%,i,1.8%,i,4.8%
O=C(NNC(=O)c1ccccn1)c1cccc([N+](=O)[O-])c1,-15.7%,-0.5%,i,16.4µM*,i,16.4µM*
COC(=O)N[C@@H]1C[C@H]2[C@@H]3CC[C@H]4C[C@@H](OC)CC[C@]4(C)[C@H]3CC[C@]12C,-2.8%,-7.1%,i,?,i,?
CC(C)(C)CC(C)(C)NCC(O)COc1c(F)cc(Br)cc1F (stereo unspecified),20.6µM*,20.6µM*,?,?,20.6µM*,23.1µM*
c1ccc(CC2CCN(c3ncnc4sccc34)CC2)cc1,?,11.6µM*,i,5.17µM*,i,2.59µM*
SMILES,HT1080 IDH1KD tx,HT1080-NT tox,KB-3-1 cytotox,TDP1 cell CPT,KB-V1 MDR tox,TDP1 cell noCPT
Cc1nc(-c2ccc(NC(=O)CC(C)C)cc2)cs1,-4.6%,-0.3%,i,15.4%,i,?
CC1CCN(S(=O)(=O)c2cc(C(=O)NCc3ccc(N(C)C)cc3)n(C)c2)CC1,.,.,i,?,i,?
Cc1ccc(S(=O)(=O)N2CCN(CCOc3cccc(C)c3)CC2)cc1,-4.2%,2.5%,i,-18.0%,i,7.31µM*
CCCOC(=O)/C(=C\c1ccc([N+](=O)[O-])o1)NC(=O)c1ccccc1,-26.9%,-10.5%,?,16.4µM*,?,20.6µM*
COc1cc(C2C(=O)N(C3CCCC3)CC(=O)N2Cc2ccco2)ccc1OC(C)C (stereo unspecified),-0.9%,9.3%,i,-0.4%,3.66µM*,-6.8%
Cc1cc(OCCCCCn2ccnc2)cc(C)c1Cl,?,?,i,?,?,13µM*
NC(=S)N/N=C/c1ccc(-c2ccccc2)o1,6.0%,-3.8%,i,?,?,?
O=C(CCOc1ccccc1)N(Cc1cccnc1)c1nc2c(F)cccc2s1,.,.,.,13µM*,.,7.31µM*
CC(C)c1ccc(NC(=S)N2CCCC(c3ccc(F)cc3)=N2)cc1,-1.5%,-4.1%,i,?,i,29.1µM*
COc1cccc(-c2ccc(NC(=O)C3CCCN(CCCn4cccn4)C3)cc2)c1 (stereo unspecified),3.2%,-13.9%,i,?,i,?
O=C(CNS(=O)(=O)c1ccc(F)cc1)Nc1ccc(C(F)(F)F)cc1,-26.5%,1.0%[9.24 µM],i,18.4µM*,i,18.4µM*
C/C(=N\O)c1ccc2c3c([nH]c2c1)CCCC3,-10.9%,-0.5%,8.2µM*,?,i,?
O=C(CC1SC(=Nc2ccccc2)N(Cc2ccccn2)C1=O)Nc1ccc(Br)cc1 (stereo unspecified),-19.3%,-4.4%,i,16.4µM*,?,10.3µM*
O=C(/C=C/c1ccco1)Nc1ccc2c(c1)OCO2,20.6µM*,13µM*,?,?,?,?
C=CCn1c(SCC(=O)c2c(N)n(CCC)c(=O)n(C)c2=O)nc2sc(CC)cc2c1=O,5.0%,9.6%,?,6.51µM*,?,5.8µM*
O=C(Nc1cc(S(=O)(=O)N2CCCC2)ccc1OCC(F)(F)F)c1ccncc1,7.7%,5.2%,i,-9.2%,i,-20.1%
CN(c1ccccc1)S(=O)(=O)c1cccc(C(=O)N2CCCCCC2)c1,-2.7%,0.5%,i,16.4µM*,i,20.6µM*

# High-throughput results (PubChem)
